We go through 22 molecules from PubChem BioAssay (EPA / NIEHS).

Assay [1] can be described thus: CCTE_Deisenroth_AIME_384WELL_CTox_Inactive: Cytotoxicity Assessment (CTOX) in CCTE's 384-well Estrogen Receptor Transactivation Assay without AIME metabolic competence (metabolism negative), Deisenroth Lab (AID 2284039).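 Also: cell viability via live-cell protease substrate cleaved to fluorescent probe; cells exposed 24 h to medium preincubated 2 h with alginate-water beads without S9; loss of fluorescence signal means loss of viability.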 The procedure, abridged:
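VM7Luc4E2 cells, metabolism-negative arm: test chemicals (0.002–200 uM, 10 points) pre-incubated 2 h with alginate-water microspheres, then medium transferred to cells for 24 h. Viability read as protease-substrate cleavage to fluorescent probe; loss-of-signal, bidirectional fitting.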

Assay [2] deals with Estrogen receptor (Homo sapiens) (UniProt P03372). Briefly: CCTE_Deisenroth_AIME_384WELL_LUC_Inactive: CCTE's 384-well Estrogen Receptor Transactivation Assay without AIME metabolic competence (ERTA luciferase; metabolism negative), Deisenroth Lab (AID 2284038).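 Also: VM7Luc4E2 breast cells given medium preincubated 2 h with S9-free microspheres; hits raise estrogen receptor luciferase signal so potencies reflect agonists.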 The procedure, abridged: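 Chemicals (10-point series, 0.002 - 200 uM) were incubated 2 hours with alginate-water microsphere lids lacking S9, then the conditioned medium was transferred to VM7Luc4E2 breast cells for 24 hour. Luciferase induction was read by bioluminescence, fitted upward relative to 17beta-estradiol.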
Chain of Estrogen receptor (Homo sapiens) (P03372 whole entry, looked up): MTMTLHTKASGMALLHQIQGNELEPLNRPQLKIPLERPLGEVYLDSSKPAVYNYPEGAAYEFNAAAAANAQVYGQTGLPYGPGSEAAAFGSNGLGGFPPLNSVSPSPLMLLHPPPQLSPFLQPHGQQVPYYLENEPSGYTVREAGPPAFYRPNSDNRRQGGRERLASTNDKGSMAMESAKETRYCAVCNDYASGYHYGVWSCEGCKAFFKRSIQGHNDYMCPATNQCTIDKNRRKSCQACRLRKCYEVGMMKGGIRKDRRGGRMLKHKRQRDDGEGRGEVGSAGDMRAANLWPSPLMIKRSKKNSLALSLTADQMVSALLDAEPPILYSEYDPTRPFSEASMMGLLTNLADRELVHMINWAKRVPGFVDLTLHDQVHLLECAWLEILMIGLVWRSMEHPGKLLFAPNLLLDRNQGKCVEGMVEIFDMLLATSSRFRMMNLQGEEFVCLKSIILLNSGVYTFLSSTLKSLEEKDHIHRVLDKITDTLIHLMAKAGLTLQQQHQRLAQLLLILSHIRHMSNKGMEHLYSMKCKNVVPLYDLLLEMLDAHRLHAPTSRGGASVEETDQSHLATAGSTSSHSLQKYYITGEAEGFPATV

Assay [3] has the same target. The assay can be described thus: CCTE_Deisenroth_AIME_384WELL_LUC_Shift: CCTE's 384-well Estrogen Receptor Transactivation Assay with AIME metabolic competence data shift (ERTA luciferase; difference in metabolism positive and negative), Deisenroth Lab (AID 2284041; active = hit-call score of the fitted dose curve at least 0.9, where 1 is the maximum; inactive = score below 0.9;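 also: shift is response with S9 minus without S9 so positive means metabolism raised ER signal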). The procedure, abridged: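 Chemicals (0.002–200 uM, 10 points) pre-incubated 2 h with alginate-encapsulated induced male Sprague Dawley rat liver S9 or S9-free, then medium applied 24 h to VM7Luc4E2 cells; luciferase. Endpoint is per-concentration difference, S9-positive minus negative.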

The nature of assay [4]: CCTE_Shafer_MEA_dev_burst_rate: CCTE's Neural Network Formation Assay for Burst Rate, Shafer Lab (AID 2284042; active = hit-call score of the fitted dose curve at least 0.9, where 1 is the maximum; inactive = score below 0.9). The procedure, abridged: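 Primary rat cortical neurons on PEI-coated 48-well MEA plates (laminin added with cells at plating) (16 electrodes/well), exposed from plating to day 12, dosing renewed at DIV 5 and 9. Burst rate averaged over active electrodes, recorded DIV 5, 7, 9, 12, summarized as AUC; loss versus DMSO.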

A short description of assay [5]: CCTE_Shafer_MEA_dev_per_burst_interspike_interval: CCTE's Neural Network Formation Assay for Burst Interspike Interval, Shafer Lab (AID 2284044; active = hit-call score of the fitted dose curve at least 0.9, where 1 is the maximum; inactive = score below 0.9;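 also: mean spike spacing inside bursts as AUC over recordings on days 5 7 9 12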). The procedure, abridged: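 Spontaneous activity of maturing rat cortical networks is recorded on DIV 5, 7, 9 and 12 under chronic compound exposure beginning at plating. Endpoint: burst interspike interval well-mean, collapsed into trapezoidal AUC and fitted in the negative direction relative to DMSO.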

A short description of assay [6]: CCTE_Shafer_MEA_dev_burst_duration_mean: CCTE's Neural Network Formation Assay for Mean Burst Duration, Shafer Lab (AID 2284045; active = hit-call score of the fitted dose curve at least 0.9, where 1 is the maximum; inactive = score below 0.9). The procedure, abridged: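 Primary rat cortical neurons on 48-well 16-electrode MEA plates, exposed from day 0 with renewal at DIV 5 and 9; spontaneous activity recorded on days 5, 7, 9, 12. Well-mean burst duration across bursting electrodes, collapsed as trapezoidal AUC; DMSO baseline.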

Assay [7] can be described thus: CCTE_Shafer_MEA_dev_interburst_interval_mean: CCTE's Neural Network Formation Assay for Mean Interburst Interval, Shafer Lab (AID 2284046; active = hit-call score of the fitted dose curve at least 0.9, where 1 is the maximum; inactive = score below 0.9;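 also: well-mean interburst interval of bursting electrodes as AUC over four recording days; curve fitted for decrease in interburst interval relative to DMSO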). The procedure, abridged:
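Recordings on days 5, 7, 9 and 12 give well-mean interburst interval across actively bursting electrodes, summarized as area under the curve. Cultures: rat cortical neurons, continuous exposure from day 0, compound renewed at feeds; decrease analyzed versus DMSO.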

The nature of assay [8]: CCTE_Shafer_MEA_dev_inter_network_spike_interval_mean: CCTE's Neural Network Formation Assay for Mean Inter-network Spike Interval, Shafer Lab (AID 2284047; active = hit-call score of the fitted dose curve at least 0.9, where 1 is the maximum; inactive = score below 0.9). The procedure, abridged: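 Primary rat cortical neurons on 16-electrode MEA wells, exposed from plating day 0 through DIV 12, compound renewed at DIV 5 and 9 media changes. Mean interval between network-spike peaks recorded DIV 5, 7, 9, 12; collapsed as trapezoidal AUC, fitted downward versus DMSO.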

Assay [9] in a line: CCTE_Shafer_MEA_dev_network_spike_number: CCTE's Neural Network Formation Assay for Number of Network Spikes, Shafer Lab (AID 2284048; active = hit-call score of the fitted dose curve at least 0.9, where 1 is the maximum; inactive = score below 0.9;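 also: synchronized bursts across electrodes counted on days 5 7 9 12 and integrated as AUC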). The procedure, abridged:
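Primary rat cortical neurons on PEI/laminin 48-well MEA plates, dosed from plating day 0 for 12 days, renewed at DIV 5 and 9. Network spike counts recorded DIV 5, 7, 9, 12, collapsed as trapezoidal AUC; DMSO baseline.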

A short description of assay [10]: CCTE_Shafer_MEA_dev_network_spike_peak: CCTE's Neural Network Formation Assay for Mean Number of Electrodes in Network Spike, Shafer Lab (AID 2284049; active = hit-call score of the fitted dose curve at least 0.9, where 1 is the maximum; inactive = score below 0.9;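 also: fitted for loss of signal meaning fewer electrodes in network spikes than DMSO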). The procedure, abridged:
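Network-spike peak electrode count from recordings on days 5, 7, 9 and 12 was combined as trapezoidal area under the curve. Rat cortical cultures were treated continuously from plating, with compound renewed at each feed (DIV 5, 9); fits versus DMSO.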

Assay [11] is described as follows: CCTE_Shafer_MEA_dev_spike_duration_mean: CCTE's Neural Network Formation Assay for Mean Spike Duration, Shafer Lab (AID 2284051; active = hit-call score of the fitted dose curve at least 0.9, where 1 is the maximum; inactive = score below 0.9;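 also: mean network spike duration pooled as area under curve over DIV 5 to 12 recordings; potency for a decrease in mean network spike duration versus DMSO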). The procedure, abridged:
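Primary rat cortical neurons on 16-electrode MEA wells (PEI-coated, laminin in plating drop), exposed from plating through DIV 12 with compound renewed at DIV 5 and 9. Mean network-spike duration recorded DIV 5, 7, 9, 12; trapezoidal AUC across days, DMSO baseline.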

Assay [12] can be described thus: CCTE_Shafer_MEA_dev_network_spike_duration_std: CCTE's Neural Network Formation Assay for Standard Deviation of Network Spike Duration, Shafer Lab (AID 2284052; active = hit-call score of the fitted dose curve at least 0.9, where 1 is the maximum; inactive = score below 0.9;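 also: area under curve of spike duration SD across recording days 5 to 12; hits are decreases in network spike duration SD versus DMSO vehicle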). The procedure, abridged:
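Primary rat cortical neurons on PEI-coated 16-electrode MEA wells, exposed from plating day 0 through day 12 with compound renewed at DIV 5 and 9. Network spike duration SD recorded on days 5, 7, 9, 12, collapsed as trapezoidal AUC; loss-of-signal fit versus DMSO.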

Assay [13] in a line: CCTE_Shafer_MEA_dev_per_network_spike_spike_number_mean: CCTE's Neural Network Formation Assay for Mean Number of Spikes in a Network Spike, Shafer Lab (AID 2284053; active = hit-call score of the fitted dose curve at least 0.9, where 1 is the maximum; inactive = score below 0.9;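 also: fitted as decrease in spikes per network spike relative to DMSO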). The procedure, abridged: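 Primary rat cortical neurons on 48-well, 16-electrode MEA plates were exposed from plating to DIV 12, with dosing renewed on DIV 5 and 9. Spikes per network spike (0.05 s peak window) were recorded on DIV 5, 7, 9 and 12 and collapsed as trapezoidal AUC versus DMSO.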

A short description of assay [14]: CCTE_Shafer_MEA_dev_per_network_spike_spike_percent: CCTE's Neural Network Formation Assay for Percent of Spikes in a Network Spike, Shafer Lab (AID 2284054; active = hit-call score of the fitted dose curve at least 0.9, where 1 is the maximum; inactive = score below 0.9). The procedure, abridged: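 Rat primary cortical neurons were grown on 48-well MEA plates (16 electrodes/well), exposed from plating day 0 through day 12, with treatment renewed on DIV 5 and 9. Percent of spikes within 0.05 s network-spike peaks was measured, summarised as AUC across days 5, 7, 9, 12.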

Assay [15] in a line: CCTE_Shafer_MEA_dev_LDH: CCTE's Lactate Dehydrogenase Assay for Cytotoxicity in the Neural Network Formation Assay, Shafer Lab (AID 2284068).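 Also: exposure for twelve days from plating with re-dosing on DIV 5 and 9.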 The procedure, abridged: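 Primary rat cortical neurons were plated on PEI/laminin MEA plates and exposed from day 0 for twelve days, with compound renewed at DIV 5 and 9. Cytotoxicity was determined by spectrophotometric LDH assay relative to DMSO.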

A short description of assay [16]: CCTE_Shafer_MEA_dev_AB: CCTE's Alamar Blue Assay for Cytotoxicity in the Neural Network Formation Assay, Shafer Lab (AID 2284083).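 Also: twelve days of exposure from plating with re-dosing on DIV 5 and 9.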 The procedure, abridged:
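Primary rat cortical neurons on PEI-coated 48-well MEA plates, 1.5 x 10^5 cells/well in laminin drop; compound exposure from day 0 of plating for twelve days, renewed at medium changes on DIV 5 and 9. Viability read as resazurin reduction by fluorescence, relative to DMSO.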

Assay [17] in a line: CCTE_Shafer_MEA_dev_mutual_information_norm: CCTE's Neural Network Formation Assay for Mutual Information Normalization, Shafer Lab (AID 2284091; active = hit-call score of the fitted dose curve at least 0.9, where 1 is the maximum; inactive = score below 0.9;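 also: mutual information between electrodes summarised as area under curve across four recording days; potency is for a decrease in mutual information relative to DMSO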). The procedure, abridged:
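Primary rat cortical neurons on PEI-coated 48-well MEA plates, 1.5 x 10^5 cells/well, exposed from day 0 through day 12 with re-dosing at DIV 5 and 9. Mutual information between electrodes recorded days 5, 7, 9, 12; trapezoidal AUC, loss-of-signal fit versus DMSO.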

A short description of assay [18]: CCTE_Shafer_MEA_acute_LDH: CCTE's Lactate Dehydrogenase Assay for Cytotoxicity in the Neural Acute Assay, Shafer Lab (AID 2284086).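 Also: active means LDH release rises above DMSO vehicle level.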 The procedure, abridged:
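Primary rat cortical neurons on 48-well MEA plates, treated on day 13 or 15 post-plating. After the 40-min recording with compound, medium LDH release was read by absorbance at 490 nm. Gain of signal was fitted against DMSO negative control.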

Results filed as inconclusive are left out. The source made the active and inactive calls. The calls were made as follows, unless noted: active = hit-call score of the fitted dose curve at least 0.9, where 1 is the maximum; inconclusive = response in the unintended direction; inactive = score below 0.9.

`CC(C)=CCC/C(C)=C\CO`: the result in assay [1] was inactive.

With `CCCCCCCCO`, the molecule was classed as inactive in assay [2], in assay [1] and in assay [3].

For the molecule `CNCc1ccc(NC(=O)c2c[nH]c3c2C(=O)CCC3)cc1`, the molecule was classed as inactive in assay [1], in assay [4], in [5], in assay [6], in assay [7] and in assay [8]. Also, the outcome in assay [9], in assay [12], in [14] and in assay [16] was inactive. Moreover, the AC50 in assay [10] was 2030 nM (active); in assay [11], 666 nM (active); in [13], 2490 nM (active); in assay [15] it was 865 nM (active); in assay [17] it was 755 nM (active).

As for `CCCC(=O)OCC`, the call in assay [2] and in assay [3] was inactive.

Consider `Cc1ccc(N)cc1O`, for which the outcome in assay [2], in assay [1] and in assay [3] was inactive.

In the case of `Nc1ccc(Nc2ccccc2)cc1`, the outcome in assay [2] and in [3] was inactive. The AC50 in [1] is 74600 nM (active).

`Cn1c(=O)cc(Oc2ccc(F)cc2F)c2cnc(NCC(C)(C)O)nc21`: the result in [2] and in assay [1] was inactive. Also, in assay [3], the concentration at half-maximal activity (AC50) was 79300 nM (active).

With `COCCOCCOCCOC`, the molecule was called inactive in assay [1].

Turning to `CC(C)c1cccc(C(C)C)c1N1C(=O)c2ccc(O)cc2C1=O`, in assay [1], the outcome was inactive.

For the molecule `CCN(C(=O)c1cc(C)cc(OC[C@H](C)Nc2ccncc2)c1)C(C)C`, in assay [1], the molecule was classed as inactive.

Regarding `O=c1[nH]c2ccc(S(=O)CCN3CCC(Cc4ccc(F)cc4)CC3)cc2o1` (centres undefined), the molecule was called inactive in [2] and in assay [3].

Take `O=c1n(CC2CO2)c(=O)n(CC2CO2)c(=O)n1CC1CO1` (centres undefined): in assay [2], the outcome was inactive. For the same molecule, the AC50 in assay [1] is 100000 nM (active).

Consider `CC(C)CCO`, for which the outcome in [2], in [1] and in [3] was inactive.

Consider `Nc1cccc(N)c1`, for which, in assay [1], the outcome was inactive.

Turning to `O=C(O)c1cccc(Oc2ccccc2)c1`, the result in [2] and in assay [3] was inactive. The concentration at half-maximal activity (AC50) in assay [1] is 0.708 nM (active).

With `C=CC(=C)CCC=C(C)C`, the call in assay [2] and in [3] was inactive.

In the case of `CCOCCOCCOCCO`, the result in assay [1] was inactive.

For `COc1ccc2sc(C(=O)Nc3nnn[nH]3)c(OC(C)C)c2c1`, the molecule was classed as inactive in [1], in assay [3] and in [18].

Regarding `Oc1ccc2c(c1)-c1ccccc1C2`, the AC50 in assay [1] was 156000 nM (active).

Turning to `COCCOc1cc2cc(C(=O)NC3CCN(C(C)C)CC3)n(CC(=O)Nc3ccc(Cl)cn3)c2cn1`, the call in assay [1] was inactive.

On to `CC1=CC(=O)CC(C)(C)C1`, for which the call in assay [1] was inactive.

For the molecule `CC(=O)OCCC(C)C`, the result in [1] was inactive.
